{"source": "the supplement of paper PMC8728848", "binders": {"B1": {"name": "MpL2 (Macrolepiota procera) (protein)", "chain": "MSTQVSSGQTYKITNVKAGTVIRLSGEDNKSIIGYPYHSGKNQQWTFNWTGKAWTLRSASSGSYLGIEGTPADGTRLVAVNDPFEWHIWRDEANENAFRIFVPFTNYNLDLSGYGDTTPGTPVQLWWTWEGLHQTWTIDRP"}}, "assay_in_all_cases": "glycan array binding signal (z-score within array); higher = stronger binding", "details_in_all_cases": "glycan notation: IUPAC condensed, linker removed; mutation: D22R", "key": {"GalNAc4S6S(b1-4)GlcNAc": {"target": "GalNAc4S6S(b1-4)GlcNAc", "procedure,_shortened": "(§1)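 Columns mapping to the same glycan were averaged after glycan names were converted to IUPAC-condensed notation. The data come from 3228 arrays in the Consortium for Functional Glycomics database, limited to those with an available protein sequence. Binding is reported as a within-array Z-score averaged across arrays of one protein sequence and across linkers.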"}, "GlcA(b1-6)Gal": {"target": "GlcA(b1-6)Gal", "procedure,_shortened": "as §1"}, "[1]": {"target": "GlcNAc(a1-4)Gal(b1-4)GlcNAc(b1-3)Gal(b1-4)GlcNAc(b1-3)Gal(b1-4)GlcNAc", "procedure,_shortened": "as §1"}, "GlcNAc(b1-3)Fuc": {"target": "GlcNAc(b1-3)Fuc", "procedure,_shortened": "as §1"}, "GlcNAc(b1-3)Gal": {"target": "GlcNAc(b1-3)Gal", "procedure,_shortened": "as §1"}, "[2]": {"target": "GlcNAc(b1-3)Gal(b1-4)GlcNAc(b1-2)[GlcNAc(b1-3)Gal(b1-4)GlcNAc(b1-6)]Man(a1-6)[GlcNAc(b1-3)Gal(b1-4)GlcNAc(b1-2)Man(a1-3)]Man(b1-4)GlcNAc(b1-4)GlcNAc", "procedure,_shortened": "as §1"}, "[3]": {"target": "GlcNAc(b1-3)Gal(b1-4)GlcNAc(b1-3)Gal(b1-4)GlcNAc(b1-3)Gal(b1-4)GlcNAc(b1-3)Gal(b1-4)GlcNAc(b1-2)[GlcNAc(b1-3)Gal(b1-4)GlcNAc(b1-3)Gal(b1-4)GlcNAc(b1-3)Gal(b1-4)GlcNAc(b1-3)Gal(b1-4)GlcNAc(b1-6)]Man(a1-6)[GlcNAc(b1-3)Gal(b1-4)GlcNAc(b1-3)Gal(b1-4)GlcNAc(b1-3)Gal(b1-4)GlcNAc(b1-3)Gal(b1-4)GlcNAc(b1-2)Man(a1-3)]Man(b1-4)GlcNAc(b1-4)[Fuc(a1-6)]GlcNAc", "procedure,_shortened": "as §1"}, "[4]": {"target": "GlcNAc(b1-3)Gal(b1-4)GlcNAc(b1-6)[GlcNAc(b1-3)]Gal(b1-4)GlcNAc", "procedure,_shortened": "as §1"}, "GlcNAc(b1-3)GalNAc": {"target": "GlcNAc(b1-3)GalNAc", "procedure,_shortened": "as §1"}, "[5]": {"target": "GlcNAc(b1-4)[GlcNAc(b1-6)]GalNAc", "procedure,_shortened": "as §1"}, "[6]": {"target": "GlcNAc(b1-6)Gal(b1-4)GlcNAc", "procedure,_shortened": "as §1"}, "[7]": {"target": "Neu5Ac(a2-3)Gal(b1-3)GlcNAc(b1-2)Man(a1-3)[GlcNAc(b1-4)][Neu5Ac(a2-3)Gal(b1-3)GlcNAc(b1-2)Man(a1-6)]Man(b1-4)GlcNAc(b1-4)GlcNAc", "procedure,_shortened": "as §1"}, "[8]": {"target": "Neu5Ac(a2-3)Gal(b1-3)[Neu5Ac(a2-6)]GlcNAc(b1-3)[Fuc(a1-3)[Gal(b1-4)]GlcNAc(b1-6)]Gal(b1-4)Glc", "procedure,_shortened": "as §1"}, "[9]": {"target": "Neu5Ac(a2-3)Gal(b1-3)]Neu5Ac(a2-3)Gal(b1-4)]GlcNAc", "procedure,_shortened": "as §1"}, "[10]": {"target": "Neu5Ac(a2-3)Gal(b1-4)GlcNAc(b1-2)[Neu5Ac(a2-3)Gal(b1-4)GlcNAc(b1-4)]Man(a1-3)[GlcNAc(b1-4)][Neu5Ac(a2-3)Gal(b1-4)GlcNAc(b1-4)Man(a1-6)]Man(b1-4)GlcNAc(b1-4)GlcNAc", "procedure,_shortened": "as §1"}, "[11]": {"target": "Neu5Ac(a2-3)Gal(b1-4)GlcNAc(b1-3)Gal(b1-4)[Fuc(a1-3)]GlcNAc", "procedure,_shortened": "as §1"}, "[12]": {"target": "Neu5Ac(a2-3)Gal(b1-4)[Fuc(a1-3)]GlcNAc(b1-3)Gal(b1-4)[Fuc(a1-3)]GlcNAc(b1-3)Gal(b1-4)[Fuc(a1-3)]GlcNAc", "procedure,_shortened": "as §1"}, "[13]": {"target": "Neu5Ac(a2-6)Gal(b1-4)GlcNAc(b1-2)Man", "procedure,_shortened": "as §1"}, "[14]": {"target": "Neu5Ac(a2-6)Gal(b1-4)GlcNAc(b1-3)Gal(b1-3)GlcNAc", "procedure,_shortened": "as §1"}, "[15]": {"target": "Neu5Ac(a2-6)Gal(b1-4)GlcNAc(b1-3)Gal(b1-4)GlcNAc(b1-3)Gal(b1-4)GlcNAc(b1-2)Man(a1-3)[Neu5Ac(a2-6)Gal(b1-4)GlcNAc(b1-3)Gal(b1-4)GlcNAc(b1-3)Gal(b1-4)GlcNAc(b1-2)Man(a1-6)]GalNAc", "procedure,_shortened": "as §1"}, "[16]": {"target": "Neu5Ac(a2-6)Gal(b1-4)GlcNAc(b1-3)Gal(b1-4)GlcNAc(b1-3)[Neu5Ac(a2-6)Gal(b1-4)GlcNAc(b1-3)Gal(b1-4)GlcNAc(b1-6)]GalNAc", "procedure,_shortened": "as §1"}, "[17]": {"target": "Neu5Ac(a2-6)Gal(b1-4)GlcNAc(b1-3)GalNAc", "procedure,_shortened": "as §1"}, "[18]": {"target": "Neu5Ac(a2-6)Gal(b1-4)GlcNAc(b1-6)[Gal(b1-3)]GalNAc", "procedure,_shortened": "as §1"}, "Neu5Ac(a2-6)GalNAc": {"target": "Neu5Ac(a2-6)GalNAc", "procedure,_shortened": "as §1"}, "[19]": {"target": "Neu5Ac(a2-8)Neu5Ac(a2-8)Neu5Ac(a2-3)[GalNAc(b1-4)]Gal(b1-4)Glc", "procedure,_shortened": "as §1"}, "[20]": {"target": "Neu5Ac(b2-6)Gal(b1-4)GlcNAc", "procedure,_shortened": "as §1"}}, "note": "The sample as a whole holds a higher share of the strongest signals than the screen did.", "data": [{"binder": "B1", "values": [{"measurement": "glycan array binding signal (z-score)", "setting": "GalNAc4S6S(b1-4)GlcNAc", "result": -0.021}, {"measurement": "glycan array binding signal (z-score)", "setting": "GlcA(b1-6)Gal", "result": 9.35}, {"measurement": "glycan array binding signal (z-score)", "setting": "[1]", "result": -0.264}, {"measurement": "glycan array binding signal (z-score)", "setting": "GlcNAc(b1-3)Fuc", "result": 0.069}, {"measurement": "glycan array binding signal (z-score)", "setting": "GlcNAc(b1-3)Gal", "result": -0.201}, {"measurement": "glycan array binding signal (z-score)", "setting": "[2]", "result": 1.11}, {"measurement": "glycan array binding signal (z-score)", "setting": "[3]", "result": 0.58}, {"measurement": "glycan array binding signal (z-score)", "setting": "[4]", "result": -0.264}, {"measurement": "glycan array binding signal (z-score)", "setting": "GlcNAc(b1-3)GalNAc", "result": -0.361}, {"measurement": "glycan array binding signal (z-score)", "setting": "[5]", "result": -0.082}, {"measurement": "glycan array binding signal (z-score)", "setting": "[6]", "result": -0.168}, {"measurement": "glycan array binding signal (z-score)", "setting": "[7]", "result": 0.519}, {"measurement": "glycan array binding signal (z-score)", "setting": "[8]", "result": 0.292}, {"measurement": "glycan array binding signal (z-score)", "setting": "[9]", "result": -0.346}, {"measurement": "glycan array binding signal (z-score)", "setting": "[10]", "result": -0.638}, {"measurement": "glycan array binding signal (z-score)", "setting": "[11]", "result": -0.58}, {"measurement": "glycan array binding signal (z-score)", "setting": "[12]", "result": -0.574}, {"measurement": "glycan array binding signal (z-score)", "setting": "[13]", "result": -0.185}, {"measurement": "glycan array binding signal (z-score)", "setting": "[14]", "result": 0.558}, {"measurement": "glycan array binding signal (z-score)", "setting": "[15]", "result": 2.64}, {"measurement": "glycan array binding signal (z-score)", "setting": "[16]", "result": 2.97}, {"measurement": "glycan array binding signal (z-score)", "setting": "[17]", "result": -0.516}, {"measurement": "glycan array binding signal (z-score)", "setting": "[18]", "result": -0.069}, {"measurement": "glycan array binding signal (z-score)", "setting": "Neu5Ac(a2-6)GalNAc", "result": -0.42}, {"measurement": "glycan array binding signal (z-score)", "setting": "[19]", "result": 0.163}, {"measurement": "glycan array binding signal (z-score)", "setting": "[20]", "result": 0.011}]}]}
